This note sets out measurements from PubChem BioAssay.

Activity calls are given as the source filed them.

In test [1] the test system is PRMT1 (protein arginine N-methyltransferase 1). The experiment in a line: PRMT1 binders on small-molecule microarrays, primary screen, biochemical, small-molecule microarray, 635 nm fluorescence (AID 1088).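 Further: binding of Prmt1 protein to compounds spotted on small-molecule microarray slides.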 The note with it: small-molecule microarray binding, higher = more signal.
A short description of test [2]: yeast growth modulation, basal conditions, primary screen, YJM789 clinical isolate, OD600, 24 h (AID 1089).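 Further: growth of clinical yeast isolate S. cerevisiae YJM 789 seeded 1000 cells per well; test concentration not given here.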 The following applies: S. cerevisiae YJM789 growth, higher = more signal, called active from +8 up or from −8 down.
Test [3] can be described thus: fission yeast growth modulation, primary screen, strain 972, OD600, 24 h, no modulator (AID 1090).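 Further: basal condition with compound alone and no growth modifier present; test concentration not given here.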 The following applies: S. pombe 972 growth, higher = more signal, called active from +8 up or from −8 down.
Test [4] in a line: S. cerevisiae growth modulation with rapamycin, primary screen, strain BY4716, OD600, 96 h (AID 1091). Further: test concentration not given here. The note with it: higher = more signal, called active from +8 up or from −8 down.
The target of test [5] is Torsin-1A-interacting protein 2 (Homo sapiens) (UniProt Q8NFQ8). The experiment in a line: LULL1 binders on small-molecule microarray, primary screen, cell lysate, human LULL1 lysate, 635/667 nm fluorescence (AID 1092).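 Further: probe is lysate of COS7 cells overexpressing human LULL1; score merges per-feature 667 nm fluorescence with signal-to-noise.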 The following applies: hLULL1 lysate binding, 635 nm fluorescence, higher = more signal.
Test [6] can be described thus: E. coli growth modulation, two-sided OD650, primary screen, E. coli filamentation project, strain DRC41, 24 h (AID 1093).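 Further: MC1000 strain lacking acrAB efflux and sulA so SOS filamentation is blocked; test concentration not given here.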 The note with it: OD650, 24 h, higher = more signal, called active from +8 up or from −8 down.
Test [7] is described as follows: small-molecule microarray binders of probe aLefty2, primary screen, biochemical, biotinylated probe, 635/667 nm fluorescence (AID 1094).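 Further: score merges spot fluorescence near 667 nm with spot signal-to-noise ratio.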 The note with it: higher = more signal.
The test system of test [8] is Noggin (protein binding on small-molecule microarray). The experiment in a line: Noggin binders on small-molecule microarray, primary screen, biochemical, 635/667 nm fluorescence (AID 1095).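 Further: score merges 667 nm feature fluorescence with signal to noise over triplicate slides.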 The following applies: 635 nm fluorescence, higher = more signal.
For test [9], the target named is Neurogenic locus notch homolog protein 3 (Homo sapiens) (UniProt Q9UM47). The experiment in a line: NOTCH3 binders on small-molecule microarray, primary screen, biochemical, 635/667 nm fluorescence (AID 1096). The following applies: NOTCH3 binding, 635 nm fluorescence, higher = more signal.
The nature of test [10]: small-molecule microarray binders of probe aEGFR, primary screen, biochemical, biotinylated probe, 635/667 nm fluorescence (AID 1097).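 Further: probe is a biotinylated anti-EGFR antibody binding compounds printed on slides; score combines fluorescence near 667 nm and signal to noise of each spot.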 The note with it: higher = more signal.
Test [11] has as its system Plasmodium falciparum Sir2 (PF13_0152, Sir2A). The experiment in a line: pfSir2 binders on small-molecule microarrays, primary screen, biochemical, small-molecule microarray, 635 nm fluorescence (AID 1098).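 Further: score merges spot fluorescence intensity with its signal-to-noise ratio.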 The note with it: small-molecule microarray binding, fluorescence 635 nm; higher = more signal.
Test [12] in a line: small-molecule microarray binders of probe aDKK1, primary screen, biochemical, biotinylated probe, 635/667 nm fluorescence (AID 1099).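 Further: score merges 667nm spot fluorescence with signal to noise across triplicate slides; reference of the scale not given here.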 The following applies: higher = more signal.
The nature of test [13]: small-molecule microarray binders of probe aCHRDL2, primary screen, biochemical, biotinylated probe, 635/667 nm fluorescence (AID 1100). The note with it: higher = more signal.
The nature of test [14]: splicing luciferase reporter signal modulators, primary screen, spliceosome inhibition project, cell-based, HEK293, splice +/- reporter (AID 1101).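 Further: HEK293 cells carrying a splicing-competent luciferase reporter gene; test concentration not given here.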 The note with it: luminescence, 24 h, higher = more signal, called active from +8 up or from −8 down. For orientation: Reporter assays use an easily measured gene product as a stand-in for the process of interest.
The target of test [15] is Fibroblast growth factor 10 (Homo sapiens) (UniProt O15520). The experiment in a line: FGF10 binders on small-molecule microarrays, primary screen, biochemical, small-molecule microarray, 635 nm fluorescence (AID 1102). The note with it: FGF10 binding, fluorescence 635 nm, higher = more signal.
In test [16] the test system is glycogen synthase kinase-3 (GSK3A per assay name; protocol says GSK3B). The experiment in a line: GSK3 binders on small-molecule microarrays, primary screen, biochemical, small-molecule microarray, 635 nm fluorescence, GSK3A (AID 1103). Further: the record names both GSK3A and GSK3B. The note with it: small-molecule microarray binding, fluorescence 635 nm; higher = more signal.
For test [17], the target named is Epidermal growth factor receptor (Homo sapiens) (UniProt P00533). The experiment in a line: EGFR binders on small-molecule microarrays, primary screen, biochemical, small-molecule microarray, 635 nm fluorescence (AID 1104).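 Further: score merges 667 nm emission intensity with spot signal to noise over triplicate slides.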 The following applies: EGFR binding, higher = more signal.
Test [18] concerns the target Follistatin-related protein 3 (Homo sapiens) (UniProt O95633). The experiment in a line: FSTL3 binders on small-molecule microarrays, primary screen, biochemical, small-molecule microarray, 635 nm fluorescence (AID 1105).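 Further: score merges emission near 667 nm and signal to noise per printed spot across three slides.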 The note with it: FSTL3 binding, higher = more signal.
In test [19] the target is Dickkopf-related protein 1 (Homo sapiens) (UniProt O94907). The experiment in a line: DKK1 binders on small-molecule microarrays, primary screen, biochemical, small-molecule microarray, 635 nm fluorescence scan (AID 1106).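 Further: score merges emission near 667 nm with signal to noise over three replicate slides.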 The following applies: DKK1 binding, higher = more signal.
The test system of test [20] is Inhibin beta A chain (activin A). The experiment in a line: INHBA (activin A) binders on microarrays, primary screen, biochemical, small-molecule microarray, 635 nm fluorescence scan (AID 1107).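 Further: mouse activin A protein probed at 4.33 µg/mL on printed slides; score merges bound-protein fluorescence near 667 nm with spot signal-to-noise.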 The following applies: small-molecule microarray binding, higher = more signal.

Fibroblast growth factor 10 (Homo sapiens), sequence (O15520 whole entry, looked up): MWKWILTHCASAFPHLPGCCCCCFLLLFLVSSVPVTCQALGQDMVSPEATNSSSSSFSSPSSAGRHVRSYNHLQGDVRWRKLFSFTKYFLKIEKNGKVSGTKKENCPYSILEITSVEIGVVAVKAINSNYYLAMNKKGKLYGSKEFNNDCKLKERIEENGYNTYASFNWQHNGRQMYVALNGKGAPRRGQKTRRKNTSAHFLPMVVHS
Epidermal growth factor receptor (Homo sapiens), sequence (P00533 whole entry, looked up): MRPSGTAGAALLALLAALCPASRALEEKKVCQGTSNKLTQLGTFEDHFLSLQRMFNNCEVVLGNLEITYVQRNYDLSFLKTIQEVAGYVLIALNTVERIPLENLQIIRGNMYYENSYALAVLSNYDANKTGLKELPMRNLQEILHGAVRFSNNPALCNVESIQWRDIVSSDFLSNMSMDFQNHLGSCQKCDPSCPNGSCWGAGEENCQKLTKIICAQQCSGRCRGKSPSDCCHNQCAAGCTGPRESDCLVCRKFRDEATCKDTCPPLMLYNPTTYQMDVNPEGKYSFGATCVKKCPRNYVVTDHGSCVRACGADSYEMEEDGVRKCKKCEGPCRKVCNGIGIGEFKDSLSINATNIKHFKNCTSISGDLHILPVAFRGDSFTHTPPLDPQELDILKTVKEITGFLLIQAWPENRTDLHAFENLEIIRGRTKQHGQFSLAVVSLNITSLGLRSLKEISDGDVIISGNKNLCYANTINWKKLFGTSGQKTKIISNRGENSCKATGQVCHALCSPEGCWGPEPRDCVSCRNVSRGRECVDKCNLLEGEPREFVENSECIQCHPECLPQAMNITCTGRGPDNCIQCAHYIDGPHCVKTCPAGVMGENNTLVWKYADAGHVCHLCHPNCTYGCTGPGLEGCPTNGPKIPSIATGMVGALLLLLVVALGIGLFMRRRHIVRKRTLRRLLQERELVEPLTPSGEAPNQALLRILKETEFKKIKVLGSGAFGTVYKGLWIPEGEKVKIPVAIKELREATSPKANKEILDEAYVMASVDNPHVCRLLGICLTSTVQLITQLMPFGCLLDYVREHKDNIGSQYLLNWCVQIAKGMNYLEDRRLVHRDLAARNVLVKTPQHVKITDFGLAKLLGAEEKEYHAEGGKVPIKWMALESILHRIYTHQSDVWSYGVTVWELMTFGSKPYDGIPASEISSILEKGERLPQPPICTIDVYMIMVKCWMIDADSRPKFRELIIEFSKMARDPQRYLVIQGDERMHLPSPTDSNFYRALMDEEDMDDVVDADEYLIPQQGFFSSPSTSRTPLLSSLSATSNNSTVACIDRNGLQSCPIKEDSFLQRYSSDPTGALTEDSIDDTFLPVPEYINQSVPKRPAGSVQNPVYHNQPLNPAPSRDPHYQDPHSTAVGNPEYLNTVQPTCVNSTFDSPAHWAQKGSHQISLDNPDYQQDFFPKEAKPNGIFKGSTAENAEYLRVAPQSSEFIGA
Follistatin-related protein 3 (Homo sapiens), sequence (O95633 whole entry, looked up): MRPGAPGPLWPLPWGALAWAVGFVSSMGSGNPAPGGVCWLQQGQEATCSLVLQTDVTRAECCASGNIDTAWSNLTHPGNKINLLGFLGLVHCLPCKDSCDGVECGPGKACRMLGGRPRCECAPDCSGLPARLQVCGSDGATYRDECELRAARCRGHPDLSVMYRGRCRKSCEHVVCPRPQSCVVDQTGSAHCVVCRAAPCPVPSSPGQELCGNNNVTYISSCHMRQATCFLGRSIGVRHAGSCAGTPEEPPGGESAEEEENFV
Torsin-1A-interacting protein 2 (Homo sapiens), sequence (Q8NFQ8 whole entry, looked up): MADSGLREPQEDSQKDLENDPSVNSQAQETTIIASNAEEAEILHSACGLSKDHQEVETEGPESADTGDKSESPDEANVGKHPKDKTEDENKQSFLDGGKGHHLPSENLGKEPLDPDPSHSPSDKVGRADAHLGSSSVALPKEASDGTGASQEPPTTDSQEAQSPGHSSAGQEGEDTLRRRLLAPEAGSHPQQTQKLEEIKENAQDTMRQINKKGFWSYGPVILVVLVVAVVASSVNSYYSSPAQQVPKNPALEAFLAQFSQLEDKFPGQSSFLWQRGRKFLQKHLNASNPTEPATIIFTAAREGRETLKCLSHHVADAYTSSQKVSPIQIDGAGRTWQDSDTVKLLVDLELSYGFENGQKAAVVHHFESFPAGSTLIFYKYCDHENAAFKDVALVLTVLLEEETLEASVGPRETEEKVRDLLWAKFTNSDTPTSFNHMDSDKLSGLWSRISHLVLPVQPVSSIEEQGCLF
Neurogenic locus notch homolog protein 3 (Homo sapiens), sequence (Q9UM47 whole entry, looked up): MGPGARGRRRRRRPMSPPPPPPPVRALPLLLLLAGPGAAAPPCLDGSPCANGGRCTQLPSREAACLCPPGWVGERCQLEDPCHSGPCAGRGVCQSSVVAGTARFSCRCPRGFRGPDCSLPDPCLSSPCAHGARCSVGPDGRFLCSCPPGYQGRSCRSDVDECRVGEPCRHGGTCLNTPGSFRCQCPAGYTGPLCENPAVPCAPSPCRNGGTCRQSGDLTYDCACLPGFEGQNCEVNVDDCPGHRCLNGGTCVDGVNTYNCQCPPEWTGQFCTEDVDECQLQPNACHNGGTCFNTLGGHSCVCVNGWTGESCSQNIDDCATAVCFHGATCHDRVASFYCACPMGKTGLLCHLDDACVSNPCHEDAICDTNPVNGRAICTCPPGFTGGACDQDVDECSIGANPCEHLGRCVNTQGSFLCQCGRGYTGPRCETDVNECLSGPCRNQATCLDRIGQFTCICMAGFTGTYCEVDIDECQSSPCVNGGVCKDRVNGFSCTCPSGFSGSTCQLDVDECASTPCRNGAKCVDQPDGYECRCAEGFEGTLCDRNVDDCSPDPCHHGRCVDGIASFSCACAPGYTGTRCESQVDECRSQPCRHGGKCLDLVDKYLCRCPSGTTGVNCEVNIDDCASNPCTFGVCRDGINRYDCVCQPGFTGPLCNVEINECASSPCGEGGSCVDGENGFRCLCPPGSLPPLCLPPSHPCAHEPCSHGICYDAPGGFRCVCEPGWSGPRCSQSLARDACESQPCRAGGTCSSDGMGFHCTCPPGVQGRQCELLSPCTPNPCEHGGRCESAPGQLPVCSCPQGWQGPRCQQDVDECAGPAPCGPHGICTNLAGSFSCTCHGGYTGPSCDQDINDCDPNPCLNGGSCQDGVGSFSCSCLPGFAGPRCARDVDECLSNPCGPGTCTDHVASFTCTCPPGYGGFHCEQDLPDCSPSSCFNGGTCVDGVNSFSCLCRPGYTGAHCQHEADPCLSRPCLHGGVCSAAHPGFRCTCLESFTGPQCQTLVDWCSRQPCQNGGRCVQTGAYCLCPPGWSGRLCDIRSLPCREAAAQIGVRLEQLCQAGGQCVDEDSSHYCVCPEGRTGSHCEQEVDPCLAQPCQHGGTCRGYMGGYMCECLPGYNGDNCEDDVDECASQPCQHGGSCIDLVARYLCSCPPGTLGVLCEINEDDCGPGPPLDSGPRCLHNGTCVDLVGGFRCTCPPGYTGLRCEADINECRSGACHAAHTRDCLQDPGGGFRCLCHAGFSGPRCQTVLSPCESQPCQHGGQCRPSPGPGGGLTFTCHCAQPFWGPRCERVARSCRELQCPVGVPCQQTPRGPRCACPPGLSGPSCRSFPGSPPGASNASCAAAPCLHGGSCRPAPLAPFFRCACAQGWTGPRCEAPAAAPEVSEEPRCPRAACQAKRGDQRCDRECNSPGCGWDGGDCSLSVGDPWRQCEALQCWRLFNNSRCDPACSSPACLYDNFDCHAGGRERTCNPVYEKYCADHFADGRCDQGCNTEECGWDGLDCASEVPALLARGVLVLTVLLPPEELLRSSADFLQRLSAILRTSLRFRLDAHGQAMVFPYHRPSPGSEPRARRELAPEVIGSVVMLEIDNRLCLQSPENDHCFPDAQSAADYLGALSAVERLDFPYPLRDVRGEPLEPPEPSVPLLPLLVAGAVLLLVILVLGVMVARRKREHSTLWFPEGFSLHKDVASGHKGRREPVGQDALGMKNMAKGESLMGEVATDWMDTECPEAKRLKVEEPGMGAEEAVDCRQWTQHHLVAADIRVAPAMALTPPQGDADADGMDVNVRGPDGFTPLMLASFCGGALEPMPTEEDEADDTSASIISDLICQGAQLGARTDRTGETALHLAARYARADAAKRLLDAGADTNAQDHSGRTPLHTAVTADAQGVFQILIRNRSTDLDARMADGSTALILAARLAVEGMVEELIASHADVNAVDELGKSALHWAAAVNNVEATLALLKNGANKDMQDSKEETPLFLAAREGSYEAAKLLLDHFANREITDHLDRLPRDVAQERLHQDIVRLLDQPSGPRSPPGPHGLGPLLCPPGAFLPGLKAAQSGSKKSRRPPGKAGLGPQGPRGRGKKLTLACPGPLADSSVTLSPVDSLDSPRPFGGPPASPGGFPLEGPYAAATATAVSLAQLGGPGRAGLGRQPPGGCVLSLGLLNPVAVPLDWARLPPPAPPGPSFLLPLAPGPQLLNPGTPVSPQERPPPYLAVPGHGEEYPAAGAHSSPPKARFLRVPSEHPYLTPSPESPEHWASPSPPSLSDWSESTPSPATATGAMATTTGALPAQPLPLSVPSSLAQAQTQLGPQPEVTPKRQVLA
Dickkopf-related protein 1 (Homo sapiens), sequence (O94907 whole entry, looked up): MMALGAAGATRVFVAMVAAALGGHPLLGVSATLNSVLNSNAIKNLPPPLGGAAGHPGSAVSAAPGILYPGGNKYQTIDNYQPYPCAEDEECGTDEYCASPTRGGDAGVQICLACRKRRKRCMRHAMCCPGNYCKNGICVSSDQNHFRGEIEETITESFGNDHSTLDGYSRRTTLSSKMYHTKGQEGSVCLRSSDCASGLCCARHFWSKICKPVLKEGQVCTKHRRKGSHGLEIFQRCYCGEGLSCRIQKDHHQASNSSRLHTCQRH

In the case of `CCCC[C@H]1OB(O)C[C@H]2C1=C(C)Cn1c(=O)n(-c3ccccc3)c(=O)n12`, the composite z-score in [1] is 0.414; in [5] it was 0.262; in test [7], -0.119; in test [8], 0.688; in test [9] it was 0.37; in [10], -0.113. In addition, the composite z-score in test [11] was 0.161; in [12], -0.291; in test [13] it was -0.67; in test [15], 0.49; in [16], 0.37; in test [17], 0.512. Also, the figures for the composite z-score in test [18], in test [19] and in test [20] were 0.662, 0.779 and 0.255, respectively. Also, the z-score in [2] is 0.585 (inactive); in test [3] it was 1.19 (inactive); in [4] it was 0.261 (inactive); in test [6], -0.314 (inactive); in [14], -0.293 (inactive).

Consider `COCCCNC(=O)[C@]1(Cc2ccccc2N=[N+]=[N-])N=C(c2ccc(OCCCO)cc2)O[C@@H]1c1ccccc1CN=[N+]=[N-]`, for which the composite z-score in [1] was determined as 1.51; in test [5], 3.18; in test [7], 0.465; in [8] it was 0.579; in test [9], 1.09; in test [10], 0.606. Further, the composite z-score in test [11] turned out to be 1.09; in [12], 1.2; in test [13] it was 1.01; in test [15] it was 1.26; in test [16], 0.644; in [17], 0.504. Besides, the composite z-score in [18] worked out at 0.912; in test [19], 0.318; in test [20], 0.928. In addition, the z-score is -1.24 (inactive) in test [2]; -0.365 (inactive) in [3]; 4.94 (inactive) in test [4]; 1.01 (inactive) in test [6]; -0.4 (inactive) in [14].

As to `CN1C(=O)C2C(C1=O)C1C=C(c3ccc(CO)cc3)C2C(C2CC2)N1Cc1cc2c(cc1Br)OCO2` (stereo not given), the composite z-score in test [1] amounted to 1.53; in test [5] it was 3.49; in test [7], 0.313; in test [8], 0.268; in [9], 1.09; in test [10], 0.035. In addition, the composite z-score in test [11] is 1.65; in test [12], 0.0878; in test [13] it was 0.886; in test [15] it was 0.966; in test [16], 1.14; in [17] it was 0.482. Besides, the composite z-score came to 1.22 in test [18], 0.334 in [19] and 1.22 in test [20]. Further, the z-score was -3.93 (inactive) in [2]; -6.09 (inactive) in test [3]; 0.385 (inactive) in test [4]; -0.911 (inactive) in test [6]; 0.0287 (inactive) in test [14].

As for `COc1ccc(C(=O)Nc2cccc(CN3C(=O)[C@@]4(O[C@@H](CC(=O)N5Cc6ccccc6C[C@H]5CO)[C@H]([Si](C)(C)c5ccc(OC)cc5)[C@H]4C)c4ccccc43)c2)cc1`, the composite z-score is 1.55 in test [1]; 1.71 in test [5]; 0.0327 in test [7]; 1.25 in [8]; 0.893 in test [9]; 0.0276 in test [10]. Moreover, the composite z-score in test [11] was 1.42; in test [12] it was -0.287; in test [13], -0.0642; in test [15] it was 0.639; in test [16], 0.363; in test [17], 0.978. Besides, the composite z-score in test [18] was determined as 1.24; in test [19], 1.11; in test [20], 0.551. Besides, the z-score in test [2] is -1.26 (inactive); in test [3], 0.166 (inactive); in test [4], 1.22 (inactive); in [6] it was -0.209 (inactive); in test [14], -1.14 (inactive).

In the case of `[N-]=[N+]=Nc1ccccc1C[C@]1(C(=O)N2CCCCC2)N=C(c2ccc(OCCCO)cc2)O[C@H]1c1ccccc1N=[N+]=[N-]`, the composite z-score worked out at 1.56 in test [1]; 3.48 in test [5]; 0.512 in test [7]; 0.471 in test [8]; 1.05 in test [9]; 0.277 in test [10]. Besides, the composite z-score in test [11] is 1.42; in test [12] it was 0.0941; in test [13], 1.18; in test [15], 1.4; in test [16] it was 0.743; in test [17] it was -0.0207. Also, the values for the composite z-score in [18], in test [19] and in test [20] were 0.611, -0.235 and 1.25, respectively. Further, the z-score in test [2] was 0.0343 (inactive); in test [3], -10.4 (active); in test [4] it was 1.51 (inactive); in test [6], -0.204 (inactive); in test [14], -0.103 (inactive).
